Measurements reported in PubChem BioAssay (NCI).
Compounds without any hit were thinned out: in the full panel of roughly 83,000, 20% have a hit.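 In brief: 96-well plates, 48 h treatment, single concentration, percent growth endpoint.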 A number with no mark means an inactive call. Active and inactive are the calls of the source. The calls were made as follows: active = growth percent below 10; inactive = the rest.

Legend:
Assay in all cases: NCI-60 one-dose screen, 48 h (100 = growth as untreated, 0 = no growth, -100 = all killed)
NCI-H23 lung = settings: 10 µM unless noted
NCI-H226 lung = settings: 10 µM unless noted
NCI-H322M lung = settings: 10 µM unless noted
NCI-H460 lung = settings: 10 µM unless noted
HOP-92 NSCLC = settings: 10 µM
NCI-H522 lung = settings: 10 µM
A549/ATCC NSCLC = settings: 10 µM unless noted
786-0 renal = settings: 10 µM unless noted
DU-145 prostate = settings: 10 µM unless noted
K-562 leukemia = settings: 10 µM unless noted
MALME-3M melanoma = settings: 10 µM unless noted
MDA-MB-231 breast = settings: 10 µM unless noted
RXF 393 renal = settings: 10 µM unless noted
SF-268 CNS = settings: 10 µM unless noted
SF-295 CNS = settings: 10 µM unless noted
SF-539 CNS = settings: 10 µM unless noted
UACC-257 melanoma = settings: 10 µM unless noted
M14 melanoma = settings: 10 µM unless noted
COLO 205 colon = settings: 10 µM unless noted

Row | SMILES | growth (NCI-H23 lung) | growth (NCI-H226 lung) | growth (NCI-H322M lung) | growth (NCI-H460 lung) | growth (HOP-92 NSCLC) | growth (NCI-H522 lung) | growth (A549/ATCC NSCLC) | growth (786-0 renal) | growth (DU-145 prostate) | growth (K-562 leukemia) | growth (MALME-3M melanoma) | growth (MDA-MB-231 breast) | growth (RXF 393 renal) | growth (SF-268 CNS) | growth (SF-295 CNS) | growth (SF-539 CNS) | growth (UACC-257 melanoma) | growth (M14 melanoma) | growth (COLO 205 colon)
1 | Cc1cc2c(-c3nc4ccccc4[nH]3)c(O)c(O)cc2c(O)c1-c1c(C)cc2c(-c3nc4ccccc4[nH]3)c(O)c(O)cc2c1O | -19.5% (active) | -18.2% (active) | 20.2% | -53.7% (active) | 29.1% | -36.8% (active) | -25.4% (active) | -11.1% (active) | 16.6% | 6.02% (active) | -6.72% (active) | 23.3% | -8.07% (active) | 6.93% (active) | -17.5% (active) | -24.5% (active) | -3.19% (active) | -3.53% (active) | –
2 | C=C(C)[C@@H]1CC[C@]2(COC(=O)c3ccccc3C(=O)O)CC[C@]3(C)[C@H](CC[C@@H]4[C@@]5(C)CCCNC(C)(C)[C@@H]5CC[C@]43C)[C@@H]12 | 80.7% | 66.3% | 93.3% | 55.9% | 86.1% | 78.3% | 61.4% | 84.4% | 65.9% | – | 68.2% | 94.3% | – | 73.2% | 66.6% | 75.7% | 81.7% | 61.7% | –
3 | Cc1nc2ccccc2c(=O)n1-c1cccc(OCc2cn(-c3cccc(O)c3)nn2)c1 | 95.1% | 105% | 101% | – | 81.6% | 72.1% | 95.3% | 107% | 100% | 88.2% | 104% | 78.3% | 105% | 88.4% | 93.8% | 100% | 94.9% | 94.4% | 122%
4 | O=C(CBr)OCc1ccc([N+](=O)[O-])o1 | 97.2% | 104% | 132% | 91.6% | – | – | 100% | – | 108% | 111% | 107% | 101% | 94.8% | 88.6% | 96.5% | 103% | 88.5% | – | 100%
5 | CC(O)c1cc[cH-]c1.[Fe+2].c1cc[cH-]c1 (centres undefined) | 102% | 91.2% | 92.6% | 114% | – | – | 101% | 97.2% | 108% | 102% | 102% | 110% | 95.6% | 108% | 98.8% | 97% | 96.9% | 95.6% | 108%
6 | COc1cc(-c2nn(-c3ccc(NC(=O)c4ccc(Cl)c(C(F)(F)F)c4)cc3)cc2-c2ccncc2)ccc1Cl | 18.7% | 55.5% | 55.9% | 11.9% | – | – | 29% | -84.5% (active) | 45.2% | 8.48% (active) | 14.9% | 3.94% (active) | -56.3% (active) | 43.8% | -33.2% (active) | 13% | 54.2% | -44.3% (active) | -22.4% (active)
7 | C/C=C/C/C=C/[C@H](C)C[C@H](O)[C@@H]1C[C@@H]2O[C@H]2/C=C/[C@@H]2OC(C)(C)O[C@H]2/C=C/C[C@H](C)CC(=O)O1 | 36.3% | 30.5% | 55.5% | 17.4% | – | – | 24.7% | 53.5% | 36.1% | 30.1% | 87.6% | 61.6% | 81.1% | 46.9% | 28.8% | 71% | 69.9% | 36.8% | 61.1%
8 | CCCCCCCCCCCC(=O)OC(C)C(=O)Nc1ccccc1 (centres undefined) | 98.9% | 103% | 95.3% | 104% | – | – | 104% | 94.7% | 106% | 97.7% | 96.3% | 109% | 117% | 102% | 85.7% | 98.9% | 99.7% | 96.9% | 102%
9 | CCOC(=O)/C(C#N)=C(/CC)OCC | 110% | 102% | 92.2% | 110% | – | – | 104% | 103% | 106% | 89% | 92.6% | 107% | 114% | 93.1% | 101% | 113% | 99.9% | 95.5% | 113%
10 | Oc1ccc(N=Nc2ccc(N=Nc3ccccc3)cc2)cc1 | 59.9% | 57% | 49.7% | – | 79.8% | -15.1% (active) | 9.84% (active) | 38.3% | 49.3% | -7.03% (active) | 111% | 54.7% | 98.2% | 36.9% | 8.6% (active) | 2.09% (active) | 53% | 26.7% | 84.8%
11 | C/C=C(/C)C(=O)OC1C=C(CO)C(=O)C(OC(=O)C2(C)OC2C)C1C(C)C (centres undefined) | -63.1% (active) | -36.4% (active) | -3.37% (active) | – | -35.1% (active) | -79.5% (active) | -23.5% (active) | -89.7% (active) | 6.72% (active) | 1.51% (active) | -77.4% (active) | 1.48% (active) | -74.3% (active) | 13.3% | -20.5% (active) | -65.6% (active) | -9.59% (active) | -49.2% (active) | –
12 | COc1ccc(C(O)(c2ccccc2)C(C(=O)O)c2ccccc2)cc1 (centres undefined) | 102% | 106% | 105% | 116% | 63% | 98.5% | – | 103% | 118% | 101% | 107% | 103% | 121% | 107% | 118% | 92.7% | 127% | 103% | 111%
13 | O=C(CCC(=O)N(CCO)CCO)N(CCO)CCO | 108% | 105% | 96% | 116% | – | – | 105% | 96.4% | 107% | 96% | 103% | 109% | 113% | 108% | 96.4% | 101% | 101% | 99.5% | 98.4%
14 | O=c1[nH]c(=S)[nH]c(O)c1/C=C1\C=Nc2ccccc21 | 82.5% | 90.5% | 110% | 79.5% | 54.2% | 91.5% | – | 107% | 108% | 99.4% | 99.5% | 64.5% | – | 70% | 43% | 94.2% | 80.5% | 92.3% | 78.8%
15 | CC([C@H]1CC=C2C3CCC4=C[C@@H](N(C)C)CC[C@]4(C)C3CC[C@@]21C)N(C)C (some centres undefined) | 51.9% | 47.9% | 83.3% | – | 70.2% | 98.2% | 72% | -5.65% (active) | 57% | – | 83.9% | -6.46% (active) | – | 2.29% (active) | -86.8% (active) | 4.25% (active) | 17.9% | -56.8% (active) | -65.1% (active)
16 | CC(=O)OCC(=O)[C@@]1(O)[C@H](C)C[C@H]2[C@@H]3C=C(C)C4=Cc5c(cnn5-c5ccc(F)cc5)C[C@]4(C)[C@H]3[C@@H](O)C[C@@]21C | -28.2% (active) | 59.9% | 49.9% | – | 24.4% | -23.7% (active) | 16.7% | -26.5% (active) | 13.9% | 12.6% | 61.8% | 53.1% | -12.3% (active) | 34.2% | -32.2% (active) | -39.6% (active) | 49.8% | 32.6% | -39.2% (active)
17 | CCCCN(CCCC)c1ccc(C(=O)O)cc1 | 98.1% | 99.5% | 98.4% | 104% | – | – | – | 99.4% | 101% | 107% | 74% | 120% | 105% | 101% | 97.7% | 109% | – | 103% | 98.8%
18 | CC1(C)N=C(N)N=C(N)N1c1cccc(CCCCOc2ccccc2)c1 | 24% | 43.4% | 35.6% | 4.82% (active) | – | – | 11.2% | 21.8% | 27.6% | 16.2% | 43.1% | 46.8% | 50.2% | 27.2% | – | 34.1% | 28.7% | 23.6% | 29.3%
